Data published in PubChem BioAssay.
For some of these results: Potency and affinity values are given separately. Records with an inconclusive call do not appear. Unmarked numbers belong to inactive results. Some of the results follow. A call without a number means that no potency is given here. The source made the active and inactive calls.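 Rule for the calls, unless noted: active = signal drop whose fitted half-maximal concentration is at most twice the top valid dose, in every test run; inconclusive = mixed calls across runs, poor fit, or flat 30 to 70% inhibition; inactive = wrong direction, flat within 30%, or potency beyond limit.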

How the values were obtained:
[1] = PAX8 transcriptional activity inhibition in RMG-I – RMG-I cells, luciferase, cherry-pick, dose response (AID 687027;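 active = every replicate test run called active, with the signal dropping as expected and potency within twice the top valid dose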)
[2] = CMV-driven luciferase expression suppression in HEK293 – cell-based, luminescence, dry powder, counter-screen for Pax8 inhibitor project, dose response (AID 743020;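 active = signal-lowering compounds whose fitted half-maximal concentration is at or below twice the top tested dose in every run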;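 note: HEK293 cells stably expressing the CMV luciferase reporter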)
[3] = general cell-killing toxicity readout – plate reader, dry powder samples, cytotoxicity control for PAX8 inhibitor project, dose response (AID 743021; call rule not given here)
[4] = RMG-1 ovarian cancer cell viability loss – cherry-pick, dose response (AID 687029);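 note: cells exposed to compound for 96 hours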
[5] = IOSE-T80 viability loss, PAX8-independent line – cell-based, cherry-pick, selectivity assay for PAX8 inhibitor project, dose response (AID 687032;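 active = fitted half-maximal concentration for viability loss no higher than twice the top valid dose, in every repeat run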;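 note: cells exposed to compound for 96 h before reading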)
[6] = IGROV1 cell killing – plate reader, dry powder samples, PAX8 inhibitor project, dose response (AID 743043; call rule not given here;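 note: more negative means fewer viable cells or more cytotoxicity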)
[7] = OVCAR-3 cell viability loss – plate reader, dry powder samples, PAX8 inhibitor project, dose response (AID 743044; call rule not given here); settings: max activity: at 35 µM, hits give low values unless noted
[8] = toxicity toward immortalized ovarian surface epithelium – cell-based, plate reader, dry powder samples, cytotoxicity control for PAX8 inhibitor project, dose response (AID 743045; call rule not given here;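 note: more negative values mean more cell killing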)
[9] = A2780 cell killing – plate reader, dry powder samples, cytotoxicity control, dose response (AID 743046; call rule not given here)
[10] = OVCAR8 cell viability loss – plate reader, dry powder samples, PAX8 project, dose response (AID 743197; call rule not given here)
[11] = small-molecule DNA binding by polarization – biochemical, fluorescence polarization, cherry-pick, counter-screen for EWS/Fli inhibitor project, dose response (AID 720586;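 active = fitted curve reaches a 35% signal fall AC35 below twice the sample's top valid tested dose, actives reach about 48 µM in these data; inactive = the rest, including activity in the rising direction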;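 note: lower polarization ratio signals compound binding to DNA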)

## CCOc1ccc(-n2c(=S)sc3c(=O)[nH]c(SCC(=O)NCC4CCCO4)nc32)cc1 (configuration not stated)
[1]
  outcome: inactive
[2]
  outcome: inactive
[3]
  outcome: inactive

## CCC1CCCCN1S(=O)(=O)c1ccc(NC(=O)c2nc(S(C)(=O)=O)ncc2Cl)cc1 (configuration not stated)
[4]
  outcome: inactive

## CCCCn1c(O)c(N=NC(=O)Cn2c(C(F)(F)F)nc3ccccc32)c2ccccc21
[1]
  outcome: inactive
[2]
  outcome: inactive
[3]
  outcome: inactive

## Cc1nc(-c2ccc(NC(=O)c3ccco3)cc2)cs1
[4]
  outcome: inactive

## Nc1nc(=S)c2ncn([C@@H]3O[C@H](CO)[C@@H](O)[C@H]3O)c2[nH]1
[4]
  outcome: inactive

## COc1ccc(C(=O)NC(=S)NNC(=O)c2c(-c3ccccc3)noc2C)cc1
[1]
  outcome: inactive
[3]
  outcome: inactive

## COc1ccc2c(COC(=O)CNC(=O)C34CC5CC(CC(C5)C3)C4)cc(=O)oc2c1
[1]
  outcome: inactive
[3]
  outcome: inactive

## COc1ccccc1NC(=O)c1nc(S(=O)(=O)Cc2ccccc2)ncc1Cl
[4]
  outcome: inactive

## CC(=O)/C=C/n1c(=S)oc2ccccc21
[4]
  outcome: inactive

## CCCCCCN(C(=O)CCl)c1ccccc1
[4]
  outcome: inactive

## O=C(NCc1ccco1)C1CCCN(S(=O)(=O)c2ccc(Br)cc2)C1 (configuration not stated)
[1]
  outcome: inactive
[2]
  outcome: inactive
[3]
  outcome: inactive

## O=S(=O)(NCC1CCCO1)c1cnc(Cl)c(Br)c1 (configuration not stated)
[1]
  outcome: inactive
[2]
  outcome: inactive
[3]
  outcome: inactive

## Cc1ccc(S(=O)(=O)Nc2ccc3c(c2)C(=O)N([C@@H](C)CO)C[C@@H](C)[C@@H](CN(C)C)OCCCC[C@H](C)O3)cc1
[1]
  outcome: inactive
[5]
  outcome: inactive
[2]
  outcome: inactive
[3]
  outcome: inactive
[6]
  outcome: inactive
[7]
  max activity: 20.9% [at 0.26 µM, hits give low values]
[8]
  outcome: inactive
[9]
  outcome: inactive
[10]
  outcome: inactive

## O=C(O)c1ccc(N/N=C/c2ccc3c(c2)OCO3)cc1
[4]
  outcome: inactive

## COc1cccc(S(=O)(=O)NCC(=O)Nc2ccc(C(C)(C)C)cc2)c1
[1]
  outcome: inactive
[5]
  outcome: inactive
[3]
  outcome: inactive

## CCSc1cc(N2CCOCC2)nc(-c2ccc(Cl)cc2)n1
[1]
  outcome: inactive
[2]
  outcome: inactive
[3]
  outcome: inactive

## O=C(Nc1ccc([N+](=O)[O-])cc1)C(=O)Nc1cccc(C(=O)O)c1
[4]
  outcome: inactive

## CN(C)CCNC(=O)c1cc2c(s1)-c1ccc(Cl)cc1SC2
[4]
  outcome: inactive

## CCOc1ccc2nc(N/C(N)=N/C(=S)Nc3ccc(C)c(C)c3)nc(C)c2c1
[1]
  outcome: inactive
[2]
  outcome: inactive
[3]
  outcome: inactive

## COC(=O)C1=C(C)N(Cc2cccc(C(F)(F)F)c2)C(=NCc2ccc(OC)cc2)NC1c1cccc(F)c1 (configuration not stated)
[4]
  outcome: inactive

## COc1ccccc1CNC(=O)c1ccc2nc3[nH]c4ccccc4c3nc2c1
[1]
  outcome: inactive
[5]
  outcome: inactive
[3]
  outcome: inactive

## CN(C[C@H]1N[C@@H](CO)[C@@H]1c1ccc(C2=CCCC2)cc1)C(=O)c1cccc(F)c1
[4]
  outcome: inactive

## COc1cccc(CC(=O)Nc2nc3c(s2)C(=O)CC(C)(C)C3)c1
[1]
  outcome: inactive
[2]
  outcome: inactive

## Cc1cc(CN(C)C(=O)c2cc(COc3ccc4ncccc4c3)on2)on1
[1]
  outcome: inactive
[2]
  outcome: inactive
[3]
  outcome: inactive

## O=c1c(Cl)c(Cl)cnn1-c1ccccc1
[4]
  outcome: inactive
[5]
  outcome: inactive

## CC1CCN(c2ccc(-c3cccc(NC(=O)C(F)(F)F)c3)nn2)CC1
[4]
  outcome: inactive
[5]
  outcome: inactive

## C[C@H](CO)N1C[C@H](C)[C@@H](CN(C)S(=O)(=O)c2ccc(F)cc2)OCCCC[C@H](C)Oc2ccc(NS(=O)(=O)c3ccc(Cl)cc3)cc2C1=O
[4]
  outcome: inactive
[5]
  outcome: inactive

## O=c1cc(-c2ccc(O)cc2)oc2ccc3ccccc3c12
[4]
  outcome: inactive
[5]
  outcome: inactive

## CC[C@@H](C)[C@H](CNC)NC[C@@H](Cc1cccc2ccccc12)NCCc1cccc(C(F)(F)F)c1
[4]
  outcome: inactive
[5]
  outcome: inactive

## COc1ccccc1N(C(=O)CCl)c1cn(C(C)=O)c2ccccc12
[4]
  outcome: inactive
[5]
  outcome: inactive

## COc1ccc(/C=N/Nc2cc(C)nc3ccc(Br)cc23)cc1
[4]
  outcome: inactive
[5]
  outcome: inactive

## CC(OC(=O)c1ccc(S(C)(=O)=O)c([N+](=O)[O-])c1)C(=O)NC1C2CC3CC(C2)CC1C3 (configuration not stated)
[4]
  outcome: inactive
[5]
  outcome: inactive

## CCN(CC)S(=O)(=O)c1cc([N+](=O)[O-])ccc1NNC(=O)Nc1ccc(Cl)c(Cl)c1
[4]
  outcome: inactive
[5]
  outcome: inactive

## COc1cc(/C=N/Nc2nc(Nc3ccc(C)cc3)nc(-n3nc(C)cc3C)n2)cc(OC)c1OC
[4]
  outcome: inactive
[5]
  outcome: inactive

## Cc1cc(=O)n2c3c(c4c(cc13)c(CN(C)C)cc(=O)n4C)OC2
[4]
  outcome: inactive
[5]
  outcome: inactive

## COc1cccc(NC(=O)Nc2nc(-c3ccc(OC)c(OC)c3)cs2)c1
[4]
  outcome: inactive
[5]
  outcome: inactive

## CCS(=O)(=O)c1ncc(Cl)c(C(=O)Nc2ccc(C)cc2)n1
[4]
  outcome: inactive
[5]
  outcome: inactive

## Brc1ccc2nc(-c3ccc(CN4CCC(c5nc6ccccc6[nH]5)CC4)cc3)c(-c3ccccc3)nc2c1
[4]
  outcome: inactive
[5]
  outcome: inactive

## COc1ccc(NC(=O)c2cc([N+](=O)[O-])ccc2O)cc1
[4]
  outcome: inactive
[5]
  outcome: inactive

## O=C(C#Cc1ccccc1)c1ccco1
[4]
  outcome: inactive
[5]
  outcome: inactive

## COc1ccc(-c2sc3ccccc3c2-c2ccc(OCCN(C)C)cc2)cc1
[4]
  outcome: inactive
[5]
  outcome: inactive

## COC(=O)C1=C(C)N(Cc2ccc(C(F)(F)F)cc2)C(=NCc2ccccc2)NC1c1cccc(Cl)c1 (configuration not stated)
[4]
  outcome: inactive
[5]
  outcome: inactive

## C=CCOc1ccccc1CN(C(=O)CCl)c1ccc2c(c1)OCO2
[4]
  outcome: inactive
[5]
  outcome: inactive

## OC(CNCC(c1ccc(Cl)cc1Cl)c1c[nH]c2ccccc12)c1ccccc1 (configuration not stated)
[4]
  outcome: inactive
[5]
  outcome: inactive

## COc1ccc(C2C(O)C(c3c[nH]c4ccccc34)=NN2C(=O)CCl)cc1 (configuration not stated)
[4]
  outcome: inactive
[5]
  outcome: inactive

## NC1=CC(=O)C(=O)c2cccnc21
[4]
  outcome: inactive
[5]
  outcome: inactive
[11]
  AC35: inactive
[3]
  outcome: inactive

## CCS(=O)(=O)c1ncc(Cl)c(C(=O)Nc2ccc(S(=O)(=O)N(C)c3ccccc3)cc2)n1
[4]
  outcome: inactive
[5]
  outcome: inactive

## CN(C[C@H]1N[C@@H](CO)[C@@H]1c1ccc(-c2cccnc2)cc1)C(=O)c1ccccc1
[4]
  outcome: inactive
[5]
  outcome: inactive

## OCC1OC(n2cnc3c(NCc4ccco4)ncnc32)C(O)C1O (configuration not stated)
[4]
  outcome: inactive
[5]
  outcome: inactive

## Cc1cc(C)c2nc(C)cc(N/N=C/c3ccc(O)cc3)c2c1
[4]
  outcome: inactive
[5]
  outcome: inactive

## N#C[C@H]1[C@H](c2ccc(C#CC3CCCC3)cc2)[C@@H](CO)N1C(=O)Nc1ccc(F)cc1
[4]
  outcome: inactive
[5]
  outcome: inactive

## COc1ccc(N(C(=O)CCl)C(C(=O)NC2CCCCC2)c2cccnc2)cc1 (configuration not stated)
[4]
  outcome: inactive
[5]
  outcome: inactive

## COc1ccc(C#Cc2ccc([C@H]3[C@@H](CO)N4CCCCN(C(=O)Nc5cccc(F)c5)C[C@H]34)cc2)cc1
[4]
  outcome: inactive
[5]
  outcome: inactive

## Cc1nn(-c2ccccc2)c(Cl)c1CN(C(=O)CCl)c1ccc(Cl)cc1
[4]
  outcome: inactive
[5]
  outcome: inactive

## COc1ccc(N(C(=O)CCl)C(C(=O)NCCc2ccccc2)c2cccs2)cc1Cl (configuration not stated)
[4]
  outcome: inactive
[5]
  outcome: inactive

## O=C(Nc1ccc2nc3n(c(=O)c2c1)CCCCC3)c1cc([N+](=O)[O-])ccc1F
[4]
  outcome: inactive
[5]
  outcome: inactive

## C[C@H]1CN([C@@H](C)CO)C(=O)c2c(c3ccccc3n2C)-c2ccccc2CO[C@H]1CN(C)S(=O)(=O)c1ccc([N+](=O)[O-])cc1
[4]
  outcome: inactive
[5]
  outcome: inactive

## CCC[C@H](CN[C@@H](CNC)[C@H](C)CC)NCCc1cc(C(F)(F)F)cc(C(F)(F)F)c1
[4]
  outcome: inactive
[5]
  outcome: inactive

## O=c1c(Br)c(Br)cnn1-c1ccccc1
[4]
  outcome: inactive
[5]
  outcome: inactive

## CC1OC(CC(=O)O)CC2=C1C(=O)c1c(O)cccc1C2=O (configuration not stated)
[4]
  outcome: inactive
[5]
  outcome: inactive

## COc1ccc(S(=O)(=O)/N=C2\C=C(Nc3ccc(O)cc3)C(=O)c3ccccc32)cc1
[4]
  outcome: inactive
[5]
  outcome: inactive
[2]
  outcome: inactive

## CC(=O)n1cc(N(C(=O)CCl)c2ccccc2)c2ccccc21
[4]
  outcome: inactive
[5]
  outcome: inactive

## N#C[C@@H]1[C@H](c2ccc(C#CC3CCCC3)cc2)[C@H](CO)N1C(=O)Nc1ccc(F)cc1
[4]
  outcome: inactive
[5]
  outcome: inactive

## C#Cc1cc(N2CCN(C(=O)c3ccoc3)CC2)n2nc(-c3cccc(Cl)c3)cc2n1
[4]
  outcome: inactive
[5]
  outcome: inactive

## COc1ccc(-c2cc(-c3ccccc3)c(C#N)c(S(C)(=O)=O)n2)cc1
[4]
  outcome: inactive
[5]
  outcome: inactive
[2]
  outcome: inactive
[3]
  outcome: inactive

## CN(C)CCOc1ccc2c(c1)C(=O)C(=Cc1ncc([N+](=O)[O-])n1C)C2
[4]
  outcome: inactive
[5]
  outcome: inactive
[2]
  outcome: inactive
[3]
  outcome: inactive

## CC(=O)OC(C)(C)/C=C/C(=O)[C@](C)(O)C1[C@H](O)C[C@@]2(C)C3CC=C4C(C=C(O[C@@H]5O[C@H](CO)[C@@H](O)[C@H](O)[C@H]5O)C(=O)C4(C)C)[C@]3(C)C(=O)C[C@]12C (some centres not stated)
[4]
  outcome: inactive
[5]
  outcome: inactive
[2]
  outcome: inactive
[3]
  outcome: inactive

## CCN(CC(=O)Nc1c(F)cccc1F)C(=O)c1cc(S(=O)(=O)N(CC)CC)ccc1N1CCCCC1
[4]
  outcome: inactive
[5]
  outcome: inactive
[2]
  outcome: inactive
[3]
  outcome: inactive

## C[C@@H](NC(=O)c1nc[nH]c1C(=O)N[C@@H](Cc1ccccc1)C(=O)OC(C)(C)C)c1ccccc1
[4]
  outcome: inactive
[5]
  outcome: inactive
[2]
  outcome: inactive
[3]
  outcome: inactive

## Cc1ccccc1N=C1N=C(N)c2ccccc21
[4]
  outcome: inactive
[5]
  outcome: inactive
[2]
  outcome: inactive
[3]
  outcome: inactive

## O=C(NCCC1CCCCN1S(=O)(=O)c1ccc(Cl)cc1)C(=O)NCc1ccncc1 (configuration not stated)
[4]
  outcome: inactive
[5]
  outcome: inactive
[2]
  outcome: inactive
[3]
  outcome: inactive

## C=C1C(=O)[C@]23C[C@H]1CC[C@H]2[C@]1(C)[C@@H](OC(C)=O)CC[C@@](C)(C(=O)OC)[C@H]1C[C@@H]3OC(C)=O
[4]
  outcome: inactive
[5]
  outcome: inactive
[2]
  outcome: inactive
[3]
  activity change, negative = cytotoxicity: -15.7% [at 8 µM]

## Cc1cc(Sc2nnc(N)s2)c2ccccc2n1
[4]
  outcome: inactive
[5]
  outcome: inactive
[2]
  outcome: inactive
[3]
  outcome: inactive
